In PubChem BioAssay (Tox21):
Inconclusive results are not listed. Calls of active or inactive are those of the source. Unless noted, the call rests on the fitted dose curve; in most records, active means well fitted curve in the direction sought with a large enough effect in the repeat runs; inconclusive means weak or mixed curves; inactive means no such curve, though single readings can be large; an effect the other way counts as inactive or inconclusive.

assay: qHTS assay to identify small molecule antagonists of the progesterone receptor (PR) signaling pathway - cell viability counter screen (AID 1346798); conditions: PR-UAS-bla HEK293T viability, CellTiter-Glo luminescence, 16 h; series mostly up to 92.4 µM; activity change, negative = cytotoxicity: at the top concentration; further: nearly all actives have a fitted effect of over 50% in size
Procedure, shortened: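 PR-UAS-bla HEK293T cells, 3,000/well in 2% charcoal-stripped FBS medium, dosed with compounds plus R5020 agonist and incubated 16 h at 37C. Viability then measured in the same wells by CellTiter-Glo luminescence after 30 min at RT.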
On the % scale 0 is the no-effect control and ±100 the full control effect.

| SMILES | activity change, negative = cytotoxicity |
| --- | --- |
| C=C[Si](C)(C)Cl | -4.28% [at 8.39 µM] (inactive) |
| CCC(C)(C)c1ccc(CC(C)CN2C[C@@H](C)O[C@@H](C)C2)cc1 (stereo partly drawn) | 4.59% [at 42.5 µM] (inactive) |
| Cc1ccc2nc(-c3ccc(N)cc3)sc2c1S(=O)(=O)O | -12.5% [at 42.5 µM] (inactive) |
| O=[N+]([O-])c1ccc(CO)cc1 | -0.543% (inactive) |
| NC(=O)c1ccccc1Cl | -1.77% (inactive) |
| CC(CC(C)(C)C)CC(C)(C)CC(C)(C)C (stereo not drawn) | 4.1% [at 42.5 µM] (inactive) |
| C=Cc1ccncc1 | -7.41% (inactive) |
| CCN(CC)c1ccc(N=Nc2ccccc2)cc1 | -12.5% (inactive) |

assay: qHTS assay to identify small molecule agonists of the progesterone receptor (PR) signaling pathway - cell viability counter screen (AID 1346799; calls by dose curve; further: nearly all actives have a fitted effect of over 45% in size; further: potency means the concentration at half of the fitted maximal effect); conditions: PR-UAS-bla HEK293T viability, CellTiter-Glo luminescence, 16 h; series mostly up to 92.4 µM; activity change, negative = cytotoxicity: at the top concentration
Procedure, shortened: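 Counter screen in the PR-UAS-bla HEK293T wells (2% charcoal-stripped FBS, 16 h compound exposure at 37 C) after the bla read. CellTiter-Glo added, 30 min at room temperature, luminescence read as cell viability.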

| SMILES | activity change, negative = cytotoxicity | Potency |
| --- | --- | --- |
| CC/C=C(\C)C=O | -0.717% (inactive) | – |
| O=C(O)CN(CCCN(CC(=O)O)CC(=O)O)CC(=O)O | -13.8% [at 19 µM] (inactive) | – |
| CSc1ccc(O)cc1C | -2.75% (inactive) | – |
| O=C(NCc1ncc(C(F)(F)F)cc1Cl)c1c(Cl)cccc1Cl | -1.05% (inactive) | – |
| O=c1cc[nH]cc1 | 0% (inactive) | – |
| CCOc1nc(F)cc2nc(S(=O)(=O)Nc3c(Cl)cccc3C(=O)OC)nn12 | -25.7% (inactive) | – |
| Cn1ccnc1 | -0.453% (inactive) | – |
| CCCCCCCCCCCCS(=O)(=O)Cl | -21.2% [at 19 µM] (inactive) | – |
| CCN(CCC#N)c1ccc(N=Nc2ccc([N+](=O)[O-])cc2)cc1 | -2.85% (inactive) | – |
| CC(C)C(=O)C(C)C | -2.52% (inactive) | – |
| CCN(CC)c1ccc2c(c1)Oc1cc(N(CC)CC)ccc1C21OC(=O)c2ccccc21 | 6.62% [at 42.5 µM] (inactive) | – |
| Cc1cc(Br)ccc1NC(=O)CCl | – | 27.3 µM (active) |
| [Cl][Eu]([Cl])[Cl] | -0.783% (inactive) | – |
| N#CCCOCCC#N | -15.5% (inactive) | – |
| Oc1cccc2c(O)cccc12 | -7.49% (inactive) | – |
| Oc1ccc(C2(c3ccc(O)c(C4CCCCC4)c3)CCCCC2)cc1C1CCCCC1 | – | 27.3 µM (active) |
| C=CC(=O)OCCOC1C2CCC1C1CC=CC12 (stereo not drawn) | 1.19% [at 19 µM] (inactive) | – |
| CC(C=O)c1ccccc1 (stereo not drawn) | 0.0243% (inactive) | – |
| CCCC(C)C=O (stereo not drawn) | -4.6% (inactive) | – |
| C=C[Si](C)(C)Cl | -13.4% [at 8.39 µM] (inactive) | – |
| Cc1ccc2nc(-c3ccc(N)cc3)sc2c1S(=O)(=O)O | -0.414% [at 42.5 µM] (inactive) | – |
| O=[N+]([O-])c1ccc(CO)cc1 | -5.58% (inactive) | – |
| NC(=O)c1ccccc1Cl | -8.67% (inactive) | – |
| CC(CC(C)(C)C)CC(C)(C)CC(C)(C)C (stereo not drawn) | -12.4% [at 42.5 µM] (inactive) | – |
| O=C(O)C[C@H](O)C[C@H](O)/C=C/c1c(C2CC2)nc2ccccc2c1-c1ccc(F)cc1 | – | 0.651 µM (active) |
| C=Cc1ccncc1 | 13.9% (inactive) | – |

assay: qHTS assay to identify small molecule antagonists of the TGF-beta/Smad signaling pathway - cell viability counter screen (AID 1346824); conditions: SBE-bla HEK293T viability, CellTiter-Glo luminescence; series mostly up to 76.8 µM; viability change, negative = cytotoxic: at the top concentration; further: nearly all actives have a fitted effect of over 50% in size
Procedure, shortened: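 Cytotoxicity counter-screen run in the same wells as the beta-lactamase Smad reporter read: CellTiter-Glo luminescence after 30 min at room temperature. HEK 293T SBE-bla cells had 5 hr compound exposure at 37 C with TGF-beta1 (0.25 ng/mL stock).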

| SMILES | viability change, negative = cytotoxic |
| --- | --- |
| O=C(O)CN(CCCN(CC(=O)O)CC(=O)O)CC(=O)O | 5.13% [at 15.8 µM] (inactive) |
| CSc1ccc(O)cc1C | -6.36% (inactive) |
| O=C(NCc1ncc(C(F)(F)F)cc1Cl)c1c(Cl)cccc1Cl | -9.16% (inactive) |
| O=c1cc[nH]cc1 | 8.61% (inactive) |
| CN1CCN(CCCN2c3ccccc3Sc3ccc(Cl)cc32)CC1 | -2.45% [at 35.3 µM] (inactive) |
| CCOc1nc(F)cc2nc(S(=O)(=O)Nc3c(Cl)cccc3C(=O)OC)nn12 | 2.84% (inactive) |
| CCN(CCC#N)c1ccc(N=Nc2ccc([N+](=O)[O-])cc2)cc1 | 4.81% (inactive) |
| CC(C)C(=O)C(C)C | 10.1% (inactive) |
| CCN(CC)c1ccc2c(c1)Oc1cc(N(CC)CC)ccc1C21OC(=O)c2ccccc21 | -0.232% [at 35.3 µM] (inactive) |
| Cc1cc(Br)ccc1NC(=O)CCl | -29.6% (inactive) |
| N#Cc1nc(Cl)c(Cl)c(Cl)c1Cl | -7.31% (inactive) |
| [Cl][Eu]([Cl])[Cl] | 0.841% (inactive) |
| Oc1cccc2c(O)cccc12 | 20.9% (inactive) |
| Nc1ccc(F)c([N+](=O)[O-])c1 | 5.62% (inactive) |
| CCSCC | 1.76% (inactive) |
| C=CC(=O)OCCOC1C2CCC1C1CC=CC12 (stereo not drawn) | -7.56% [at 15.8 µM] (inactive) |
| CCCC(C)C=O (stereo not drawn) | 0.389% (inactive) |
| O=C1OC(=O)c2cc(-c3ccc4c(c3)C(=O)OC4=O)ccc21 | 5.94% (inactive) |
| CCC(C)(C)c1ccc(CC(C)CN2C[C@@H](C)O[C@@H](C)C2)cc1 (stereo partly drawn) | -13.6% [at 35.3 µM] (inactive) |
| O=[N+]([O-])c1ccc(CO)cc1 | 4.7% (inactive) |
| NC(=O)c1ccccc1Cl | 0.201% (inactive) |
| CC(CC(C)(C)C)CC(C)(C)CC(C)(C)C (stereo not drawn) | 3.11% [at 35.3 µM] (inactive) |
| C=Cc1ccncc1 | -0.186% (inactive) |

assay: qHTS assay to identify small molecule agonists of the TGF-beta/Smad signaling pathway - cell viability counter screen (AID 1346829); conditions: SBE-bla HEK293T viability, CellTiter-Glo luminescence, 5 h; series mostly up to 76.8 µM; activity change, negative = cytotoxicity: at the top concentration; further: nearly all actives have a fitted effect of over 45% in size; further: potency means the concentration at half of the fitted maximal effect; on activity change, negative = cytotoxicity: top concentration of the series differs between compounds
Procedure, shortened: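 Luminescence from CellTiter-Glo, read after a 30 min room-temperature incubation, gives cell viability of SBE-bla HEK 293T cells treated 5 hr with compounds at 37 C.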

| SMILES | activity change, negative = cytotoxicity | Potency |
| --- | --- | --- |
| O=C(O)CN(CCCN(CC(=O)O)CC(=O)O)CC(=O)O | -5.77% [at 15.8 µM] (inactive) | – |
| CSc1ccc(O)cc1C | 20.5% (inactive) | – |
| O=C(NCc1ncc(C(F)(F)F)cc1Cl)c1c(Cl)cccc1Cl | -14.3% (inactive) | – |
| O=c1cc[nH]cc1 | -4.39% (inactive) | – |
| CN1CCN(CCCN2c3ccccc3Sc3ccc(Cl)cc32)CC1 | -12.8% [at 35.3 µM] (inactive) | – |
| CCOc1nc(F)cc2nc(S(=O)(=O)Nc3c(Cl)cccc3C(=O)OC)nn12 | -2.1% (inactive) | – |
| Cn1ccnc1 | -9.38% (inactive) | – |
| CCCCCCCCCCCCS(=O)(=O)Cl | 19.7% [at 15.8 µM] (inactive) | – |
| CCN(CCC#N)c1ccc(N=Nc2ccc([N+](=O)[O-])cc2)cc1 | 5.71% (inactive) | – |
| CCN(CC)c1ccc2c(c1)Oc1cc(N(CC)CC)ccc1C21OC(=O)c2ccccc21 | 1.77% [at 35.3 µM] (inactive) | – |
| N#Cc1nc(Cl)c(Cl)c(Cl)c1Cl | 4.26% (inactive) | – |
| [Cl][Eu]([Cl])[Cl] | 10.1% (inactive) | – |
| N#CCCOCCC#N | -12.4% (inactive) | – |
| Oc1cccc2c(O)cccc12 | -0.0411% (inactive) | – |
| Nc1ccc(F)c([N+](=O)[O-])c1 | 5.06% (inactive) | – |
| CC(=O)CC(N)=O | -7.14% (inactive) | – |
| Oc1ccc(C2(c3ccc(O)c(C4CCCCC4)c3)CCCCC2)cc1C1CCCCC1 | – | 49 µM (active) |
| CCSCC | -3.58% (inactive) | – |
| C=CC(=O)OCCOC1C2CCC1C1CC=CC12 (stereo not drawn) | 7.46% [at 15.8 µM] (inactive) | – |
| C=CC(=O)O[C@H]1C[C@@H]2CC[C@@]1(C)C2(C)C | 5.02% (inactive) | – |
| CCC(C)(C)c1ccc(CC(C)CN2C[C@@H](C)O[C@@H](C)C2)cc1 (stereo partly drawn) | -23.3% [at 35.3 µM] (inactive) | – |
| O=[N+]([O-])c1ccc(CO)cc1 | -7.89% (inactive) | – |
| NC(=O)c1ccccc1Cl | -0.436% (inactive) | – |
| CC(CC(C)(C)C)CC(C)(C)CC(C)(C)C (stereo not drawn) | 8.92% [at 35.3 µM] (inactive) | – |
| O=C(O)C[C@H](O)C[C@H](O)/C=C/c1c(C2CC2)nc2ccccc2c1-c1ccc(F)cc1 | 3.76% [at 15.8 µM] (inactive) | – |
| C=Cc1ccncc1 | 7.81% (inactive) | – |
